Rows were chosen to be rich in hits. Some 1.7% of all compounds tested hit in one or more screens of this group.
Vc quorum ag: inducers of Vibrio cholerae quorum light production without autoinducers; V. cholerae BH1578 lux reporter, luminescence, 6 h; activation, % at 18.7 µM; actives 0.16% (n = 350,000); AID 588436; in the data active = activation mostly above about 9.7%, no sharp cut-off
RN4220 kill: S. aureus RN4220 growth inhibition; inhibition, % (no concentration beside the values); OD600, 16 h; actives 0.33% (n = 330,000); AID 1259311; in the data active = inhibition above about 85%;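 note: plate controls were untreated cells for no effect and reference antibiotic for full effect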
Mtb hypoxia rep: inhibitors of hypoxia-regulated fluorescent reporter in Mycobacterium tuberculosis; fluorescence inhibition, % (concentration not given with the values); actives 0.1% (n = 300,000); M. tuberculosis hypoxia-regulated fluorescent reporter, fluorescence; in the data active = fluorescence inhibition mostly above about 23%, no sharp cut-off; inactive = mostly below about 17%
PfHsp40 yeast: compounds rescuing yeast from Plasmodium falciparum HSP40 toxicity; S. cerevisiae expressing PfHsp40, growth rescue, ATP luminescence; growth rescue, % at 12.5 µM; actives 0.68% (n = 340,000); in the data active = growth rescue above about 28%, passing the limit was not always enough;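 note: yeast W303a lacking pdr1 and pdr3 grown in galactose medium; growth measured after three days at 30 °C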
ugtP null kill: growth inhibition of S. aureus ugtP deletion strain; S. aureus RN4220 ugtP deletion, OD600 growth, 16 h; growth inhibition, % (no concentration beside the values); actives 0.54% (n = 330,000); AID 1259309; in the data active = growth inhibition above about 68%;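 note: plate controls were untreated wells for no effect and antibiotic for full effect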
CCHFV vOTU inh: CCHFV vOTU protease inhibition; Pep-AMC fluorescence; actives 0.55% (n = 370,000); AID 651958; inhibition, % at 11.5 µM; in the data active = inhibition above about 30%; note: 0% = vehicle wells with enzyme and 100% = no enzyme wells
* = called active by the depositor; i = inactive; ? = inconclusive; . = no result shown.

SMILES	Vc quorum ag	RN4220 kill	Mtb hypoxia rep	PfHsp40 yeast	ugtP null kill	CCHFV vOTU inh
CCOc1cc(C=N/N=C2/NC(=O)C(CC(=O)O)S2)ccc1OS(=O)(=O)c1ccc(C)cc1 (stereo not given)	.	5	7	.	-1	.
Cc1cc(C)n(/N=C/c2cc([N+](=O)[O-])ccc2O)c(=O)c1	-1	.	.	0	.	7
COc1cccc(C(=O)NC(=S)Nc2ccccc2N2CCCCC2)c1	0	-7	-4	0	89*	-2
COc1cc(OC)cc(-c2oc(=O)c3cc(OC)c(OC)cc3c2C=Cc2ccc(F)cc2)c1	.	-2	-35	.	0	.
CCOc1ccc2oc(C(=O)OCC(=O)N3C(C)CCCC3C)c(C)c2c1 (stereo not given)	-1	6	25*	1	4	8
Oc1ccc(Br)cc1CNc1cccc2cccnc12	i	.	.	4	.	18
COCc1nnc(NC(=O)c2ccccc2Oc2ccccc2)s1	i	10	2	0	4	1
Fc1cccc(CON=Cc2c(-c3ccccc3)nc3ccc(Cl)cn23)c1	.	-4	38*	.	8	.
COc1ccc(N2CC(C(=O)NN=Cc3cc([N+](=O)[O-])ccc3O)CC2=O)cc1 (stereo not given)	.	90*	9	.	77	.
O=C(Nc1ccc(N2CCOCC2)cc1)c1cc2c(s1)CCCCC2	i	10	20	5	2	13
Nc1ncnc2c(C3OC(CO)C(O)C3O)scc12 (stereo not given)	i	.	.	145*	.	-75
Cc1cc(=O)oc2cc(OC(C)C(=O)NCCCn3ccnc3)ccc12 (stereo not given)	0	2	7	95*	5	-15
Cc1ccn(CC(=O)N/N=C/c2cc([N+](=O)[O-])ccc2O)n1	0	.	.	-2	.	6
CCC(C)C1CN(C(CN2CCCC2CN2C(N)=NCC2Cc2ccccc2)C(C)C)C(=N)N1CCCC1CCCC1 (stereo not given)	.	100*	.	.	100*	.
CC1(C(=O)NCc2ccc(C(F)(F)F)cc2)CCN1Cc1ccc(-c2ccccc2)o1 (stereo not given)	i	.	.	.	.	18
COC(=O)CC1c2ccccc2S(=O)(=O)N1c1cccc(OC)c1 (stereo not given)	.	9	17	.	8	.
O=C(c1ccccc1)c1nn(-c2ccc(Cl)cc2)c(=O)cc1C(F)(F)F	i	94*	.	-1	81	11
C[C@@]12C(=O)Nc3ccc(F)cc3C(=O)N1[C@H]1c3ccccc3OC[C@@H]1[C@@H]2c1ccccc1	i	.	.	138*	.	.
CCCOc1ccc(C2C(C(=O)c3cc4ccccc4o3)=C(O)C(=O)N2c2cc(C)on2)cc1OC (stereo not given)	i	99*	-6	1	100*	29
COc1cc(C#Cc2c(-c3cncn3C)n(C)c3ccc(Br)cc23)cc(OC)c1	-1	99*	-2	?	99*	7
COc1ccc2sc(-c3ccccc3OC)c(-c3ccc(O)cc3)c2c1	0	.	.	22	.	-4
Cc1ccc(S(=O)(=O)/N=C2\C(=O)c3ccccc3C([O-])=C2n2cc[n+](CCC(C)C)c2)cc1	-1	14	6	-1	3	.
CCCCCCc1cc2cc(-c3nnc(-c4ccccc4O)o3)c(=O)oc2cc1O	0	67	-10	1	97*	-6
COc1ccc(OC)c(C=NNC(=O)c2ccc(=O)n(C)c2)c1	.	4	-2	.	18	.
COc1ccc2[nH]c3c(C)c4ccncc4c(C)c3c2c1	0	98*	.	8	96*	12
SMILES	Vc quorum ag	RN4220 kill	Mtb hypoxia rep	PfHsp40 yeast	ugtP null kill	CCHFV vOTU inh
CC(=O)c1c(C)n([O-])c2ccc(C)cc2[n+]1=O	0	16	64*	0	13	2
O=C1OC(c2ccc3c(c2)OCO3)N(C(=O)c2ccc(Cl)c(Cl)c2)c2ccccc21 (stereo not given)	1	22	.	0	28	7
Cc1c(C=NNc2nc3ccccc3[nH]2)c2ccccc2n1C	.	99*	-13	.	99*	.
Cc1onc(-c2ccccc2)c1C(=O)NC(=S)NNC(=O)c1ccc(O)cc1O	-1	47	11	248*	-22	7
COc1ccc(CCNC2=C(Cl)C(=O)N(CCc3ccccc3)C2=O)cc1OC	i	-1	.	4	6	-6
COc1ccc(-n2nc(C#N)c(Cl)cc2=O)cc1	0	18	.	190*	20	6
Cc1ccc(Cc2cnc(N3C(=N)SC(C)C3=O)s2)cc1 (stereo not given)	0	58	-3	0	51	3
CCc1nc(SCC(=O)Nc2ccc3c(c2)OCCO3)c2oc3ccccc3c2n1	7	5	.	0	6	3
Cn1c(=NNC(=O)c2ccccc2Br)sc2ccccc21	.	5	1	.	3	.
CCn1cc(C(=O)O)c(=O)c2cc(Br)ccc21	.	11	5	33*	8	22
CC(C)CC1CN=C(N)N1CC1CCCN1CC(C)N1CC(Cc2ccccc2)N(CCc2ccc(Cl)c(Cl)c2)C1=N (stereo not given)	.	101*	91*	.	101*	.
COc1ccc(CC(=O)NN=Cc2ccc(-c3cccc(C(=O)O)c3)o2)cc1OC	.	3	0	.	13	.
O=c1[nH]c2ccccc2nc1-c1ccccc1	i	5	-6	1	17	-47
O=C(NN=Cc1cc([N+](=O)[O-])ccc1O)c1ccncc1	.	86*	14	.	75	.
COc1cccc2sc(NNC(=O)COc3ccccc3)nc12	-1	4	14	0	3	18
COc1ccc(C=NNC(=O)c2cc(O)c(O)c(O)c2)cc1Cn1cc([N+](=O)[O-])cn1	.	16	13	.	-5	.
c1csc(-c2nc3c4ccccc4c4ccccc4c3[nH]2)c1	1	81	3	-1	90*	-45
FC(F)(F)Sc1ccc(NC(=S)NCc2ccccc2)cc1	i	52	-12	148*	53	21
CC(=NO)C(C)(C)Nc1ccc(F)cc1	.	4	-5	.	6	.
Cc1cccc(C(=O)Nc2ccc(C(=O)NN=Cc3cccnc3)cc2)c1	.	0	4	.	-5	.
Cc1cc(C)c2sc(N(CCCN(C)C)C(=O)c3ccc(S(=O)(=O)N(C)C4CCCCC4)cc3)nc2c1	-1	-1	38*	1	-16	15
CC1CNC(=O)C(=O)N1CC(Cc1ccc(O)cc1)NC(=O)CC12CC3CC(CC(C3)C1)C2 (stereo not given)	.	4	4	.	-1	.
COc1ccc2oc(C(=O)OCC(=O)c3ccc4c(c3)OCCO4)c(C)c2c1	1	3	8	72*	16	-11

Screening results from PubChem BioAssay.
